Bioassay records deposited in PubChem BioAssay by National Center for Advancing Translational Sciences (NCATS).
KB-3-1 tox: KB-3-1 parental cell cytotoxicity | KB-3-1 viability, CellTiter-Glo ATP luminescence, 72 h | Potency, µM (doses to about 46.1 µM), actives largely listed as cytotoxic | hit rate 1.4% among 400,000 | AID 1347075; also: potency is read from the fitted curve at half-maximal effect; % is scaled to controls: 0 for no effect and ±100 for the full control effect; nearly all actives have a fitted effect of over 60% in size
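KB-3-1 cells, DMEM (no phenol red) + 10% FBS; compound by pin transfer, 72 h, 37 °C. Readout: CellTiter-Glo luminescence after 10 min. Data normalized, curve-fitted.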
SW480 rereplic: induces DNA re-replication in SW480 colon adenocarcinoma cells; hit rate 1.8% among 340,000; SW480 DNA re-replication, Hoechst DNA content imaging, 48 h; Potency, µM (highest dose often 46.1 µM), inactives show at the top dose re-replication activation, usual class: activators; also: potency is read from the fitted curve at half-maximal effect; % of control where 0% means no effect; nearly all actives have a fitted effect of over 55% in size
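Hoechst fluorescence of nuclei (405 nm excitation, 500-530 nm emission) measured by plate-scanning imager after 48 hr compound exposure at 37 C; re-replication scored as increased number of nuclei with elevated intensity.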
Giardia killer: Giardia lamblia killing; Giardia lamblia trophozoite viability; AID 540267; activity change, % at 7.66 µM, hits read low; hit rate 0.15% among 340,000; in the data active = activity change below about -80%; inconclusive = between about -30% and that limit;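 also: parasites exposed to compound for two days anaerobically before the ATP read; % is scaled to controls: 0 for no effect and ±100 for the full control effect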
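Compounds were tested on trophozoites seeded at 100 cells/well and held 48 hrs at 37 deg C anaerobically. An ATP-based luminescent kit measured the remaining live cells.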
S-ASM inh: blocks human secretory acid sphingomyelinase. placental ASM, HMU-PC fluorogenic substrate, 60 min. Potency, µM (top dose mostly 57.5 µM), inactives show top-dose activity change, negative = inhibition, usual class: inhibitors. hit rate 0.006% among 340,000. P17405; also: potency is read from the fitted curve at half-maximal effect
Target sequence (P17405 47-631 limits assumed): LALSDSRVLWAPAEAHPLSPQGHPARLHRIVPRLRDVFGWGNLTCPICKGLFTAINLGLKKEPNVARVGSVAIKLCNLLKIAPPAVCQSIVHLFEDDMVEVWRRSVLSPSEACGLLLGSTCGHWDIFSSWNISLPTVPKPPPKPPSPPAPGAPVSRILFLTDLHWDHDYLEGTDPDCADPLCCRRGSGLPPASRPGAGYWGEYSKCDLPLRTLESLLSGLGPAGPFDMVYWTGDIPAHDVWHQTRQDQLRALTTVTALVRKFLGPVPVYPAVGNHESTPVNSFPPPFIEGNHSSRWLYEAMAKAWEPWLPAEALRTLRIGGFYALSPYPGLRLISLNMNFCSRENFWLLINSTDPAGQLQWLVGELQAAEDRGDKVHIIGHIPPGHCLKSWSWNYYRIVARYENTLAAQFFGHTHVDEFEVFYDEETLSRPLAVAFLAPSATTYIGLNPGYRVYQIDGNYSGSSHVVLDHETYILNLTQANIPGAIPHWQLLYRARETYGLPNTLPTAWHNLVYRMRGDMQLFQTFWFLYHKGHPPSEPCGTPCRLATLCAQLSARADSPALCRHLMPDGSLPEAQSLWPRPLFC
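HMU-PC0 cleavage (9 uM final) by human placental ASM, 60 min at 37 °C following 10 min compound exposure at RT; stopped at pH 10, fluorescence Ex 386/Em 447 nm.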
MCF10A rerep: induces DNA re-replication in MCF 10a normal breast cells | MCF 10A DNA re-replication, Hoechst nuclear intensity, 48 h | Potency, µM (titrated, usually from 46.1 µM), without a hit: at the highest dose activity, positive = re-replication, most hits filed as activators | hit rate 2.9% among 350,000 | AID 624296; also: potency is read from the fitted curve at half-maximal effect; % of control where 0% means no effect; nearly all actives have a fitted effect of over 50% in size
KB-V1 cytotox: kills drug-selected multidrug resistant KB-V1 cells. KB-V1 MDR cells viability, CellTiter-Glo, 72 h. Potency, µM (highest dose often 46.1 µM), actives largely listed as cytotoxic. hit rate 3.4% among 400,000. AID 1347076; also: potency is read from the fitted curve at half-maximal effect; % is scaled to controls: 0 for no effect and ±100 for the full control effect; nearly all actives have a fitted effect of over 60% in size
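Potencies derive from concentration-effect curves fitted to normalized luminescence (CellTiter-Glo) of KB-V1 cells treated for 72 h at 37 degrees C in phenol-red-free DMEM containing 10% FBS.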
Numbers without * were called inactive; i = inactive; ? = inconclusive; . = no result shown; [ ] = dose if it differs, or a comment. Sampled rows, rich in hits. Any-hit rate of the full collection: about 6.9%. Unless noted, calls follow the shape of the dose curve; as a rule, active = well fitted curve in the direction sought with a large enough effect; inconclusive = small, poorly fitted or top-dose-only effect, or another doubt; inactive = no such curve, though single readings can be large; an effect the other way counts as inactive or inconclusive.

SMILES | KB-3-1 tox | SW480 rereplic | Giardia killer | S-ASM inh | MCF10A rerep | KB-V1 cytotox
Cc1ccc(C(=O)c2ccccc2C(=O)OCC(=O)Nc2cccc([N+](=O)[O-])c2)cc1 | i | 2% | 17 | -5% | 18% | 23µM*
O=C(Nc1ccc(F)cc1)c1oc2ccccc2c1NC(=O)C1CCCCC1 | i | . | . | . | . | i
O=C(Nc1ccc2c(c1)OCCO2)c1cccc2nc3ccccc3nc12 | ? | 5% | 2 | -19% | ? | 6.5µM*
CCc1nnc(NC(=O)CSc2nc(-c3ccc(F)cc3)cc(-c3ccccc3)c2C#N)s1 | i | 10% | 5 | 14% | 12µM* | i
COc1cc(NC(=O)N2CCNC2=O)cc(C(=O)Nc2cccc(C(F)(F)F)c2)c1 | 10µM* | 5.2µM* | -7 | -21% | 2.1µM* | i
CC1(C)CC(=O)C2=C(C1)N(c1ccc(F)cc1)C(N)=C(C#N)C2c1cccs1 (configuration not stated) | i | ? | 7 | 5% | 18µM* | ?
Cc1cc2n(n1)CCCN2C(=O)Nc1ccccc1F | i | . | . | . | . | ?
CCS(=O)(=O)c1c([N+](=O)[O-])ncn1C | i | ? | -22 | 0% | 12µM* | i
CNc1nc2c(c(=O)n(C)c(=O)n2C)n1Cc1ccccc1 | i | -1% | 0 | -1% | 2% | i
O=C1c2cccc(OCc3ccc(F)cc3)c2CCN1Cc1ccccc1 | 16µM* | -2% | 5 | -9% | ? | ?
C/C(=N\NC(=O)c1c([N+](=O)[O-])c(C)nn1C)c1ccc(NC(=O)C2CCCC2)cc1 | 0.46µM* | 5.8µM* | -30 | -22% | 0.41µM* | 6.5µM*
COc1ccc(NC(=O)c2sc3nc(N4CCOCC4)c4c(c3c2N)CCCC4)cc1 | i | . | . | . | . | i
COc1cccc(CNC(=O)CSC2=Nc3ccccc3C3=NC(C)C(=O)N23)c1OC (configuration not stated) | i | . | . | . | . | i
CN(C)c1ccc(/C=[N+]2\C(=O)CC(=O)NC2=O)cc1 | i | . | . | . | . | i
CCC(Oc1ccccc1)C(=O)Nc1ccccc1C(=O)N1CCCCC1 (configuration not stated) | i | -5% | 3 | 1% | 12% | 12µM*
CCCN1CNc2c(c(=O)[nH]c(=S)n2CCc2ccc(C)cc2)C1 | . | . | 20 | . | . | .
COc1ccc(-c2nc(C)c(CCNC(=O)c3cccs3)s2)cc1 | i | . | . | . | . | 8.2µM*
Cc1ccc(-c2nnc(SCC(=O)N/N=C/c3ccc(C)s3)n2-c2ccccc2)cc1 | ? | ? | -5 | -9% | 18µM* | 21µM*
Cc1ccc(-n2c3c(c(=O)[nH]c2=O)C(NC(=O)c2ccccc2C)(C(F)(F)F)C(=O)N3)cc1 (configuration not stated) | i | . | . | . | . | i
Cc1cccc(/C=N/Nc2cc(N3CCOCC3)nc(N3CCOCC3)n2)c1 | ? | 2.1µM* | 31 | -4% | ? | 15µM*
CC1Oc2ccccc2C=C1/C=N/Nc1ccc(C(=O)O)cc1 (configuration not stated) | i | 7.3µM* | -11 | 28% | 23µM* | i
CC(=O)c1cccc(NC(=O)c2ccc(Br)o2)c1 | ? | 0% | -25 | -1% | 2% | ?
COCCNC(=O)c1ccc(-n2c(SCc3cc(F)ccc3F)nc3ccccc3c2=O)cc1 | ? | -3% | -5 | 2% | -1% | 5.8µM*
CSc1ccccc1NC(=O)Nc1ccc(F)c(Cl)c1 | i | -1% | 2 | 0% | ? | 21µM*
C=CCn1c(N)c(C(=O)Nc2ccc(C)cc2)sc1=S | i | -7% | -25 | -2% | 6% | 18µM*
SMILES | KB-3-1 tox | SW480 rereplic | Giardia killer | S-ASM inh | MCF10A rerep | KB-V1 cytotox
C[C@@H]1CCC[C@H](C)N1 | . | 1%[20.6 µM] | . | . | 5%[20.6 µM] | .
CCc1ccc(CNC(=O)c2ccc(CS(=O)(=O)Cc3ccccc3C)o2)cc1 | i | . | . | . | . | ?
NC(=S)N(c1ccccc1)c1ccccc1 | i | 2% | 7 | -1% | 0% | i
COc1ccc(-c2nc(-c3ccc4c(c3)OCO4)[nH]c2-c2ccc(OC)cc2)cc1 | i | ? | -5 | -23% | ? | 21µM*
Cc1ccc(-n2c(C)cc(/C=c3/sc4nc5ccccc5n4c3=O)c2C)cc1 | i | 1%[9.22 µM] | 4 | 16% | 9.2µM* | i
COc1ccc(C(=O)/C=C/c2cccc(OCc3ccccc3)c2)cc1CSCC(=O)O | ? | 21% | 3 | -5% | 12% | ?
COc1ccc(OC)c(-c2nc3c(C)n[nH]c(=O)c3[nH]2)c1 | i | 8% | 19 | -2% | 24% | 18µM*
Cn1c(C(=O)NCCN2CCOCC2)cc2c(=O)n3ccccc3nc21 | i | ? | 1 | i | ? | i
CCCc1ccc(S(=O)(=O)N/N=C(/C)c2ccc3c(c2)OCO3)cc1 | i | -10% | 4 | -18% | 9% | i
CCN(CC)S(=O)(=O)c1ccc(N2CCN(c3cccc(OC)c3)CC2)c([N+](=O)[O-])c1 | i | -6% | 3 | -7% | 1% | 2.9µM*
O=C(NCc1cccnc1)Nc1ccccc1 | i | 1% | 1 | 0% | -4% | i
COC(=O)c1ccc(NC(=O)C(C)N2Cc3ccccc3C2=O)cc1 (configuration not stated) | i | . | . | . | . | i
O=C(N/N=C\c1ccccn1)C1c2ccccc2Oc2ccccc21 | i | 18µM* | -6 | 0% | -34% | i
COc1ccc(-c2nc3cc(C(C)C)ccc3o2)cc1NC(=O)c1ccc(C)c(Cl)c1 | i | . | . | . | . | i
CCOC(=O)CC(=O)CSc1nc(-c2cccnc2)ccc1C#N | i | -18% | -11 | 100% | -5% | i
O=S(=O)(c1ccc(NC(=S)NN=C2CCCCC2)cc1)N1CCOCC1 | i | -7% | -5 | -2% | -6% | i
CCn1c(C(=O)NCCCN2CCc3ccccc3C2)cc2sccc21 | i | ? | 7 | 5% | 6% | 9.2µM*
COc1ccc(C#Cc2ccc3c(=O)c4ccccc4n(C)c3c2)cc1 | i | ? | -9 | i | ? | i
Cc1ccc([C@H]2C[C@H](O)[C@@H](n3cc(C4CC4)nn3)CN2CC2CCCCC2)cc1 | i | . | . | . | . | i
CC1CCC(C(C)C)C(OC(=O)Cn2c(-c3ccc(Cl)cc3)[n+](C)c3ccccc32)C1 (configuration not stated) | ? | ? | 5 | -6% | ? | i
O=C(NCc1ccc(F)cc1)C(=O)Nc1ccc2nc3n(c(=O)c2c1)CCCCC3 | i | . | . | . | . | i
Cc1c(C(=O)Nc2nccs2)sc2nc(-c3cccs3)cc(C(F)(F)F)c12 | 9.2µM* | ? | -6 | 52% | ? | ?
Cc1[nH]c2ccccc2c1/C=C/c1nc2ccccc2c(=O)[nH]1 | ? | 16µM* | -10 | 295% | 23µM* | ?
